# The list is not random: actives were taken first. Their share in the collection is about 0.92%.
# RECQ1 inh-1 – qHTS Assay for Inhibitors of RecQ-Like Dna Helicase 1 (RECQ1); RECQ1 DNA unwinding, red fluorescence kinetic read; Potency, µM (top dose mostly 57.3 µM), for inactives: at the top dose activity, negative = inhibition, actives largely listed as inhibitors; 240,000 tested, 0.54% active; ATP-dependent DNA helicase Q1 (Homo sapiens), P46063;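 also: plate controls were vehicle for no effect and no enzyme for full effect; nearly all actives have a fitted effect of over 30% in size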
#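 RECQ1T1 50 nM; forked duplex (20 bp + 30-nt ss tails) 200 nM, ATP 2 mM final; pH 8.0, 2 mM MgCl2, 2.5 ug/ml poly(dI-dC); 15 min compound preincubation; discontinuous kinetic read over 2 h at RT.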
# APE1 inh – qHTS Assay for Inhibitors of the Human Apurinic/apyrimidinic Endonuclease 1 (APE1); DNA repair nuclease/redox regulator APEX1 (Homo sapiens), P27695; recombinant APE1, TAMRA/BHQ-2 abasic DNA cleavage fluorescence; Potency, µM (highest dose often 65.8 µM), without a hit: at the top dose activity change, negative = inhibition, hits mostly inhibitors; 350,000 tested, 0.35% active; AID 2517, 2012;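 also: plate controls were vehicle for no effect and reference inhibitor for full effect; nearly all actives have a fitted effect of over 55% in size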
#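 Substrate: short duplex with […] THF abasic site, 5'-TAMRA and 3'-BHQ-2, 50 nM final. APE1 at 0.75 nM, preincubated 15 min RT with compound. Fluorescence increase from first to third read measured activity.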
# BLM inh – qHTS Assay for Inhibitors of Bloom's syndrome helicase (BLM); 350,000 tested, 0.2% active; Potency, µM (series often up to 56.1 µM), for the others: at the top dose activity change, negative = inhibition, hits mostly inhibitors; recombinant BLM DNA unwinding, fluorescence dequenching;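 also: plate controls were vehicle for no effect and no enzyme for full effect; nearly all actives have a fitted effect of over 35% in size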
# TDP1 block – qHTS Assay for Inhibitors of Tyrosyl-DNA Phosphodiesterase (TDP1) | Tyrosyl-DNA phosphodiesterase 1 (Homo sapiens), Q9NUW8 | recombinant TDP1, AlphaScreen DNA substrate cleavage | Potency, µM (doses to about 130 µM), for inactives: at the top dose activity change, negative = inhibition, actives largely listed as inhibitors | 350,000 tested, 0.28% active; also: nearly all actives have a fitted effect of over 40% in size
# Target sequence (Q9NUW8 whole entry, looked up): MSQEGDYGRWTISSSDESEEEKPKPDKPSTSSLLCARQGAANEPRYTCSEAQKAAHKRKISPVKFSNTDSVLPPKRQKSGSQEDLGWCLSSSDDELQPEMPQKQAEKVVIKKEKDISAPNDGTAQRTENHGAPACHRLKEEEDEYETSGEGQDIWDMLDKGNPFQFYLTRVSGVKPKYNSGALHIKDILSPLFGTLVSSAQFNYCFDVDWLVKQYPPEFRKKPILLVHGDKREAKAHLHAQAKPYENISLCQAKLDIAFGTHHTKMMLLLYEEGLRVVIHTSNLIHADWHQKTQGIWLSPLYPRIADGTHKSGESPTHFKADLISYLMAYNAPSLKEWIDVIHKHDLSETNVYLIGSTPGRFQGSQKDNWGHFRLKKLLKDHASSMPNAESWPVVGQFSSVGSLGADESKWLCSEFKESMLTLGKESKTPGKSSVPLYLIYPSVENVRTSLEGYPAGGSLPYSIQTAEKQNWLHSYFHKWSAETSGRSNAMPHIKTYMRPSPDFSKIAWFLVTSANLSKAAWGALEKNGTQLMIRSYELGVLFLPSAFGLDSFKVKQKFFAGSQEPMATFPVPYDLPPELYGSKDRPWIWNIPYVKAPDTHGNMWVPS
#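 Here, a 5' biotin and 3' phosphotyrosine-FITC DNA oligonucleotide reports Tdp1 activity: intact substrate bridges AlphaScreen beads, while cleavage leaves a 3' phosphate and drops signal. All incubations at room temperature.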
# FEN1 inhibitor – qHTS Assay for the Inhibitors of Human Flap endonuclease 1 (FEN1). P39748. Recombinant FEN1 flap cleavage, fluorescence, 15 min. Potency, µM (titrated, usually from 114 µM), inactives show top-dose activity change, negative = inhibition, hits mostly inhibitors. 390,000 tested, 0.35% active. AID 588795, 2011; also: nearly all actives have a fitted effect of over 65% in size
#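 Steps: FEN1 (10 nM) dispensed; compound added by pin tool; 15 min at room temperature; substrate added to 50 nM final; reads at 0 min and 15 min; data normalized and fitted (four-parameter Hill).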
# RECQ1 inh conf – Confirmation qHTS Assay for Inhibitors of RecQ-Like Dna Helicase 1 (RECQ1); AID 2708, 2010; shares compounds with RECQ1 inh-1; RECQ1 helicase DNA unwinding, fluorescence; Potency, µM (series often up to 229 µM), for inactives: top-dose activity change, negative = inhibition, hits mostly inhibitors; 610 tested, 28% active; also: nearly all actives have a fitted effect of over 45% in size
# ADP FP counter – Counterscreen for RECQ1 Inhibitors: ADP Fluorescence Polarization Displacement Assay | Potency, µM (series often up to 228 µM), for inactives: top-dose activity change, negative = inhibition, actives largely listed as inhibitors | ADP fluorescence polarization displacement counterscreen | shares compounds with RECQ1 inh-1 | 530 tested, 27% active; also: nearly all actives have a fitted effect of over 45% in size
# RECQ1 inh-2 – Confirmation qHTS Assay for Inhibitors of RecQ-Like Dna Helicase 1 (RECQ1) - Round 2 Cherry Picks; shares compounds with RECQ1 inh-1; recombinant RECQ1 DNA unwinding, red fluorescence; Potency, µM (titrated, usually from 119 µM), for the others: top-dose activity, negative = inhibition, hits mostly inhibitors; 1,100 tested, 15% active; AID 504841, 2011; also: nearly all actives have a fitted effect of over 50% in size
# Active calls of the source: *; i = inactive; ? = inconclusive; · = not tested or not shown; [ ] = remark or other dose. Calls follow the shape of the dose curve; as a rule, active = well fitted curve in the direction sought with a large enough effect; inconclusive = small, poorly fitted or top-dose-only effect, or another doubt; inactive = no such curve, though single readings can be large; an effect the other way counts as inactive or inconclusive. Unless noted, % is scaled to controls: 0 for no effect and ±100 for the full control effect; potency is read from the fitted curve at half-maximal effect.
SMILES,RECQ1 inh-1,APE1 inh,BLM inh,TDP1 block,FEN1 inhibitor,RECQ1 inh-2,others
O=C(CS(=O)(=O)c1cccc2nsnc12)Nc1ccc(F)cc1,·,·,-10%,7%,-9%,·,
C#CCOCCOCCOCCNc1nc(N2CCN(C(=O)CCCCCCCCCCNC(=O)[C@H](CO)n3cc(CCCSC)nn3)CC2)nc(N2CCN(C(=O)CCCCCCCCCCNC(=O)[C@H](CCCCN)n3cc(CCO)nn3)CC2)n1,·,-33%,·,9%,?,·,
COc1ccc(/C=C\c2onc(C)c2S(=O)(=O)N2CCC(C(=O)Nc3cccc(Cl)c3)CC2)cc1,·,·,-3%,5%,-16%,·,
CCN(C(=O)C1CCC(CNS(=O)(=O)c2cccc3nsnc23)CC1)c1cccc(C)c1 (configuration not stated),·,·,-6%,7%,4%,·,
O=C(Nc1cccc(S(=O)(=O)N2CCOCC2)c1)C1CCCCN1S(=O)(=O)c1ccccc1 (configuration not stated),·,-9%,·,1%,-9%,·,
Nc1c(S(=O)(=O)O)cc(Nc2cccc3ccccc23)c2c1C(=O)c1ccccc1C2=O,22µM*,?,?,27%,·,?,
CN(C)c1ccc(/C=C2\SC(=S)N(Nc3ncc(C(F)(F)F)cc3Cl)C2=O)cc1,10µM*,-1%,-11%,3%,?,·,RECQ1 inh conf=7.9µM*;ADP FP counter=14%[91.9 µM]
O=C(CC(=O)Nc1ccccc1F)Nc1ccc2nc3n(c(=O)c2c1)CCCCC3,·,·,0%,3%,13%,·,
O=P1(O)Oc2c(c(-c3ccccc3)cc3ccccc23)-c2c(-c3ccccc3)cc3ccccc3c2O1,?,0%,-5%,0%,·,?,
O=C(Nc1ccc(-c2nc3ccc(NC(=O)c4cccs4)cc3[nH]2)cc1)c1cccs1,?,?,-5%,-9%,?,?,
CCOc1c(OC(C)=O)ccc(/C=C/c2ccc3cccc(OC(C)=O)c3n2)c1[N+](=O)[O-],32µM*,-5%,-14%,12%,-17%,-11%,
COc1cccc(C2c3c(ncn(-c4ccc(Br)cc4)c3=N)Oc3ccc4ccccc4c32)c1 (configuration not stated),·,·,·,3%,·,·,
CCOC(=O)c1sc2ncnc(NCc3ccco3)c2c1C,?,?,-9%,·,11%,-9%,
Clc1cccc(-c2ccc3ncnc(NCc4ccc5c(c4)OCO5)c3c2)c1,·,11%,·,·,·,·,
COc1ccc(C2Nc3ccccc3C(=O)N2Cc2ccccc2)cc1COc1cccc(C(F)(F)F)c1 (configuration not stated),·,·,·,0%,·,·,
Cc1cc(C)c2nc(-c3ccccn3)cc(C(=O)Nc3ccc(S(=O)(=O)Nc4onc(C)c4C)cc3)c2c1,?,?,?,40µM*,?,?,
COc1ccc(C2c3c(nc(C)[nH]c3=O)Oc3ccc4ccccc4c32)cc1OC (configuration not stated),·,·,·,1%,·,·,
COc1ccc(C2Nc3ccccc3C(=O)N2Cc2ccccc2)cc1COc1ccc(Cl)cc1Cl (configuration not stated),·,38%,·,·,·,·,
CC(Sc1nnc(COc2ccc(Cl)cc2)n1-c1ccccc1)C(=O)O (configuration not stated),·,10%,-8%,·,-2%,·,
Cc1cc(NC(=O)CCSc2ccccc2)ccc1Br,3.5µM*,-3%,-9%,-7%,-19%,-13%,
O=C(CN1CCN(S(=O)(=O)c2ccc(F)cc2)CC1)c1ccc(O)c(O)c1,40µM*,4µM*,2%,5%,-3%,-11%,
CCn1c(NN)nc2sc3c(c2c1=O)CCC3,?,0%,-16%,0%,-10%,-11%,
O=C(CN(Cc1ccccc1)S(=O)(=O)c1ccccc1)N/N=C/c1ccccc1[N+](=O)[O-],-8%,-4%,-8%,5%,-20%,·,RECQ1 inh conf=1%;ADP FP counter=8%
CCn1c(CSc2nnc(-c3ccncc3)n2C)nc2cc(C(=O)O)ccc21,14µM*,-10%,-6%,-2%,?,79µM*,RECQ1 inh conf=40µM*;ADP FP counter=7.1µM*
CCOc1ccc(NC(=O)c2ccc(N)cc2)cc1,0%,-3%,3%,-8%,9%,·,
SMILES,RECQ1 inh-1,APE1 inh,BLM inh,TDP1 block,FEN1 inhibitor,RECQ1 inh-2,others
O=C(c1ccccc1Cl)n1nc(-c2cccnc2)nc1NCc1ccc(F)cc1,·,·,-5%,6%,-3%,·,
O=C(CCc1nc2ccccc2s1)NC1CCOC1=O (configuration not stated),?,-16%,2%,-4%,-4%,?,
C=C1c2cccc(OC)c2O[C@H](C(=O)OCC)[C@@H]1CC(CC)CCCC (some centres not stated),0%[81.1 µM],-31%,-8%[75.6 µM],?,-7%,·,
CCOC(=O)c1cc(-c2ccccc2)sc1NC(=O)CN1C(=O)NC(CC)(c2ccc(F)cc2)C1=O (configuration not stated),32µM*,1%,-8%,4%,2%,-21%,
O=C(CSc1nc2ccccc2[nH]1)N1c2ccccc2Sc2ccccc21,?,?,-7%,0%,3%,?,
CC(C)(C)CC(C)(C)N=C1Nc2ccc([N+](=O)[O-])cc2N[C@]12C[C@H]1CCCC(=O)N3CC[C@@H](C2)[C@@H]13,·,·,·,·,3%,·,
CC(=O)N1CCc2cc(S(=O)(=O)NC(Cc3ccccc3)C(=O)Nc3ccc(Cl)cc3)ccc21 (configuration not stated),·,·,-4%,2%,-13%,·,
COc1cc(/C=C/C(=O)Nc2nnc(C(C)(C)C)s2)cc(OC)c1OC,-14%,24%,-5%,3%,0%,·,
Cc1ccc(-n2nc(-c3ccco3)cc2C(=O)O)cc1,20µM*,?,0%,·,-9%,?,
O=C(NC(Cc1ccccc1)C(=O)O)c1ccc(S(=O)(=O)N2CCCCC2)cc1 (configuration not stated),-4%,3%,3%,-1%,0%,·,RECQ1 inh conf=12%;ADP FP counter=?
COc1ccc(-c2nc3ccccc3c(=O)n2Cc2ccco2)cc1COc1ccc(NC(C)=O)cc1,·,·,·,-4%,·,·,
